Hit rate of the full screen: of about 48,000 compounds, about 13,000 (27%) showed an effect of 50% or more. The list shows a part of the results.
tested on: Wolbachia pipientis; experiment: Anti-Wolbachia Cell-Based Screen; format: functional; set-up: scale not given: in the data most compounds retested in dose-response had high values; details: 5 µM

| SMILES | Percent Effect [%] |
| --- | --- |
| Cc1cc(S(=O)(=O)NCC(C)(C)N)c(F)cc1F.Cl | 106.9 |
| O=C(c1cc(Br)ccc1-n1cnnn1)N1CCCC1 | 113.6 |
| Fc1ccc(CNCC2Cn3nncc3CO2)cc1.O=C(O)C(F)(F)F (stereo not given) | 10.26 |
| CCN1CC2(CCN(Cc3nc(CSC)no3)CC2)CC1=O | -1.733 |
| N#Cc1cn(C2CC2)c(=O)n(CC(O)c2ccc(OC(F)F)cc2)c1=O (stereo not given) | -10.28 |
| O=c1[nH]c(CN(Cc2ccco2)C2CCCC2)nc2ccccc12 | 5.367 |
| CN(C)c1cccc(C(=O)N2CCCC2c2ncc3c(n2)CCNC3)c1.Cl (stereo not given) | 118.3 |
| O=C(NCC1COCCO1)c1csc(Cc2ccccc2)n1 (stereo not given) | -4.558 |
| O=C(c1cccc2c1OCO2)N1CCCC1Cn1cccn1 (stereo not given) | -0.6849 |
| Cc1nnsc1CN1CC[C@@](O)(C2CCC2)[C@H](C)C1 | -20.69 |
| Cc1ccc(-n2nc(C)c3c(C)cc(OCC(=O)NC(C)C)nc32)cc1 | 109.8 |
| Cl.O=C(NC[C@@]1(COc2cnccn2)C[C@@H](O)[C@@H](O)C1)C1CCOCC1 | -6.345 |
| Cc1cccc(OCCC(=O)N2CCN(S(=O)(=O)N(C)C)CC2)c1C | -2.723 |
| O=C(c1cnc2c(cnn2C2CCCC2)c1)N1CCN(CCO)CC1 | 107.7 |
| CC(C)N(C(=O)Cn1c(-c2ccco2)cc2cccnc21)C(C)C.Cl | 129.4 |
| Cc1ccc(S(=O)(=O)NCCCN2CCC(O)CC2)cc1Cl | 11.47 |
| CNC(=O)c1cnc(/C=C/c2cc(OC)c(O)c(OC)c2)s1 | -7.095 |
| CCN1CCC2(CC1)CC(NC(=O)c1c[nH]cn1)c1ccccc1O2 (stereo not given) | -7.488 |
| Cc1ccc(CC(=O)NC2CCN(c3cccc(Cl)c3)C2)cn1 (stereo not given) | -6.758 |
| O=C(Nc1cc(Cl)ccc1N1CCCCC1)c1ccccn1 | -5.482 |
| CC(C)CCCNC(=O)Nc1ccc(C(N)=O)c(Cl)c1 | 114.9 |
| CCCS(=O)(=O)N1CCN(c2ccnc(N3CCCCC3)n2)CC1 | -4.762 |
| CN(C)C[C@H]1C[C@@H]2CN(C(=O)c3ccno3)C[C@@H]2O1.O=C(O)C(F)(F)F | -9.995 |
| Cn1cc(CCCN2CCN(Cc3cccc(O)c3)CC2)cn1 | 5.998 |
| CN(CCO)Cc1nnc(C2CCN(C(=O)c3cc[nH]c3)CC2)n1C | -143.4 |
| CCC(CC)c1cc(C(=O)N2CCN(C(C#N)C(C)C)CC2)on1 (stereo not given) | -14.62 |
| CCc1ccc(CN2CCC3(CC2)C(=O)N(C)CCN3CC)cc1 | -23.08 |

| SMILES | Percent Effect [%] |
| --- | --- |
| O[C@@H]1C[C@@H](c2nc(-c3ccccc3)no2)N(C2CCOCC2)C1 | -15.45 |
| CN(Cc1nc(Cc2cccc(C(F)(F)F)c2)no1)CC1CCCCO1 (stereo not given) | 99.9 |
| CCn1nc(C)c2nnn(CC(=O)Nc3c(C)cccc3C)c(=O)c21 | 15.34 |
| CC(C)CNC(=O)CN1C=Nc2ccccc2S1(=O)=O | -1.925 |
| Cc1nsc(NC2CCOC3(CCCC3)C2)n1 (stereo not given) | -8.543 |
| CC(C)NC(=O)N1CCC2(CC1)COc1ccccc1S(=O)(=O)N(C)C2 | 105.4 |
| CN(C)C(=O)COC1COC2(CCN(c3cccc(F)c3)CC2)C1.O=C(O)C(F)(F)F (stereo not given) | -1.854 |
| Cc1nnc(CN2CCOC(c3ccc(Cl)c(Cl)c3)C2)o1 (stereo not given) | 7.568 |
| CC1CC2(CCN(C(=O)c3csnn3)CC2)c2ccccc21 (stereo not given) | 10.92 |
| COc1ccccc1S(=O)(=O)CCOC(C)C | 8.609 |
| CCCc1ccc(OC23CCCN(CC2)C3)c(OC)c1 (stereo not given) | 112.6 |
| CC(C)[C@H]1CN(C2Cc3ccccc3C2)C[C@@H]1NS(C)(=O)=O | 7.531 |
| Cc1ncsc1CN1CC[C@](C)(O)[C@@H](Oc2cccc(F)c2)C1 | 111.6 |
| Cc1ncsc1C(=O)N(C)Cc1ccc(Br)o1 | 23.63 |
| CC(C)N1CCCC2(CCN(Cc3nncn3C(C)C)C2)C1=O (stereo not given) | 92.74 |
| CCC1CCCCN1Cc1ncc(-c2ccc(OC)cc2)o1 (stereo not given) | -15.61 |
| Cc1cnc(CNCc2cnc(-c3ccccc3C)s2)cn1 | 2.85 |
| CCOc1cccc(NS(=O)(=O)c2cc(C(=O)O)cs2)c1 | 19.91 |
| C=C(C)CN(CC)S(=O)(=O)c1c(F)cc(NC(C)=O)cc1F | 26.08 |
| Cc1nc(C)n(CC2CCCN(c3ncnc4ccccc34)C2)n1 (stereo not given) | 143.5 |
| COc1ccc(CN(C)c2nc3c(cnn3C)c(=O)[nH]2)c(OC)c1 | -2.005 |
| CC(=O)N1CCCC2(CN(Cc3ccccc3C(F)(F)F)CCO2)C1 (stereo not given) | -3.341 |
| CN(C)c1nc(N2CCCC2)nc2c1CCN(C(=O)c1ccco1)CC2.O=C(O)C(F)(F)F.O=C(O)C(F)(F)F | 15.95 |
| COc1ccc(Br)cc1CN(C)c1nc2c(cnn2C)c(=O)[nH]1 | -19.59 |
| Cc1ccc(CN(C)C(=O)NCC(=O)NC(C)(C)C)s1 | -5.904 |
| Cc1cc(C)n(Cc2ccc(-c3noc(C(=O)NCCO)n3)cc2)n1 | 112.8 |
| CCn1c(C2CCCN(Cc3cc(C)cc(C)c3)C2)nn(C)c1=O (stereo not given) | 14.99 |

| SMILES | Percent Effect [%] |
| --- | --- |
| Cc1cc(CNC(=O)Nc2cccc(COCCOC(C)C)c2)no1 | 4.138 |
| CCC(C(=O)N(C)C)N1CCC(c2nccn2Cc2cscn2)CC1 (stereo not given) | -0.1258 |
| Cc1cccc(N2CC[C@H]3[C@H]2CCN3C(=O)c2cnn(C)c2)n1 | 8.202 |
| c1cnc2c(C3CCN(Cc4ccsc4)CC3)n[nH]c2n1 | -13.91 |
| COCc1noc(C2(c3ccc(Br)cc3)CCOCC2)n1 | -15.05 |
| CC(O)CN(C)S(=O)(=O)c1ccc(C#N)cc1F (stereo not given) | -5.528 |
| OCCOc1cc(F)ccc1NCc1nc(-c2ccoc2)no1 | -6.724 |
| CC(C)NC(=O)c1nc(Cn2c(C(F)(F)F)nc3ccccc32)no1 | 97.59 |
| O=C(O)C(F)(F)F.O=C(O)C(F)(F)F.OCCN1CC2(CCN(CC3CC3)CC2)c2ccccc21 | -29.18 |
| CCOC(=O)CCC(=O)N1CC(c2nc(Cc3ccccc3)no2)C1 | -13.25 |
| COCC1CN(Cc2ccc(OC)cc2)Cc2nnn(CC3CC3)c21.O=C(O)C(F)(F)F (stereo not given) | -5.304 |
| CC(=O)N1C[C@@H](F)[C@@H](OCc2nc3cc(C)c(C)cc3[nH]2)C1 | -18.48 |
| Cc1ccc(NC2CCN(C(=O)CCCc3ccccn3)CC2)nn1 | 17.2 |
| CC(C)c1nnc2sc(CC3CCS(=O)(=O)CC3)nn12 | -25.36 |
| O=C(NCCCC(=O)N1Cc2ccccc2C1)NCc1cccnc1 | 2.963 |
| CC1=Nc2c(c(O)nn2C2CCOCC2)C(c2cccnc2)S1 (stereo not given) | 111.6 |
| CN1CCC(c2cccc(NCc3nccn3C)n2)CC1 | 108.8 |
| CN(Cc1cn2c(n1)CN(CC1CCOC1)CC2)Cc1ccco1.O=C(O)C(F)(F)F.O=C(O)C(F)(F)F (stereo not given) | 11.13 |
| CC(C)(C)c1cnc(CN2C(=O)CC3(CCSC3)C2=O)o1 (stereo not given) | -9.013 |
| CC(C)n1nc(CN2CCCC2=O)c2c1CN(C(=O)c1ccco1)C2 | 113.5 |
| CC(=O)Nc1c(C)cnn1Cc1cc(F)ccc1F | -3.865 |
| Cc1nc(CN2CCCN(CC(=O)Nc3cccnc3)CC2)no1 | -4.253 |
| CN(C)Cc1cn2c(n1)CN(C(=O)Cc1ccsc1)CC2.O=C(O)C(F)(F)F | 96.46 |
| COc1cccc(CC2CCCN2CC(N)=O)c1 (stereo not given) | 14.09 |
| Cc1cc(N(C)Cc2cc(C)on2)n2nc(C)c(C)c2n1 | -5.11 |
| Cc1cccc(N2N=C(C(=O)NC(C)Cn3cccn3)CCC2=O)c1 (stereo not given) | -20.26 |
| COCCN1C(=O)CCC12CCCN(C(=O)CC1CC1)CC2 (stereo not given) | 103.4 |

| SMILES | Percent Effect [%] |
| --- | --- |
| CC(Oc1ccc(F)cc1F)C(=O)N1CCC2(CCCO2)CC1 (stereo not given) | -4.107 |
| CCCc1noc(CCC(=O)NC(C)c2nnc3n2CCCCC3)n1 (stereo not given) | -7.808 |
| COc1ccc(-c2cccc(CC3(C(=O)O)CCOCC3)c2)cc1 | 106.8 |
| CCn1nc2c(cc1=O)CN(CC(=O)Nc1cc(C(C)C)no1)CC2 | -9.725 |
| Cc1cccc(Nc2cc(C)nc(C3CCCCN3CC(N)=O)n2)n1 (stereo not given) | 123.2 |
| CNc1cccc(C2CCCN(C(=O)c3cccnc3)C2)n1 (stereo not given) | 119.9 |
| CCn1cnnc1C1CCN(C(=O)COc2ccccc2)CC1 | 2.9 |
| CCc1nc(C)c(C2CC(=O)Nc3c2c(-c2cccnc2)nn3C)[nH]1 (stereo not given) | 10.2 |
| O=C(c1ccoc1)N1CCc2c(COCC3CC3)cncc2C1 | -80.75 |
| O=C(CCn1cncn1)N1C[C@H]2CC[C@@H]1CN(Cc1cccnc1)C2 | 2.407 |
| O=C(c1ccn(-c2ccc(F)cc2)n1)N1CCCC(n2ccnc2)C1 (stereo not given) | 97.03 |
| CCN(Cc1ccccc1)c1ncnc2c(C)nn(CC)c12 | 90.55 |
| CCn1ccnc1CN(C)c1nc(-c2ccc(Cl)cc2)nc2c1CNC2 | -33.82 |
| O=C(Cc1ccccc1)N1CCC2(CC(=O)N(c3cccc(F)c3)C2)C1 (stereo not given) | -7.146 |
| O=C(Cn1c(=O)n(Cc2ccco2)c2ncccc21)NC1CCCCC1 | -5.913 |
| Cc1cnc(CN(C)C2CCN(CCn3cc(C#N)cn3)C2)o1 (stereo not given) | 2.575 |
| COc1ccnc(CNc2nc(C)nc(C)c2C)c1 | -1.425 |
| CC(=O)c1ccc(N2CCC3(CC2)CC(=O)N(C)C3)nc1 | 9.989 |
| O=C(NCc1cc2ccccc2s1)c1cc(CN2CCCC(O)C2)on1 (stereo not given) | 4.701 |
| Cc1nc(CNC(C)c2ccc(OCC(=O)NC3CC3)cc2)cs1 (stereo not given) | 11.98 |
| Cc1nc(CN2CCCC(N(C)Cc3nnc(C4CC4)o3)C2)no1 (stereo not given) | 6.77 |
| CCc1nc(CC(=O)N2CCC(C(=O)N3CCCC3)CC2)cs1 | -3.887 |
| Cc1nc2c(c(N[C@H](C(N)=O)C(C)C)n1)Cc1ccccc1OC2 | 105 |
| Clc1ccc(CN(CCN2CCOCC2)Cc2cccnc2)cc1Cl | 180.4 |
